# Only some compounds are listed: those with a hit (about 14% of all), similar ones and a draw of the others.
# USP17 inh: inhibitors of human USP17 deubiquitinase; inhibition, % at 50 µM; A8MUK1; purified USP17, Ub-rhodamine cleavage fluorescence, 3 h; 47,000 tested, 6.5% active
# Target sequence (A8MUK1 whole entry, looked up): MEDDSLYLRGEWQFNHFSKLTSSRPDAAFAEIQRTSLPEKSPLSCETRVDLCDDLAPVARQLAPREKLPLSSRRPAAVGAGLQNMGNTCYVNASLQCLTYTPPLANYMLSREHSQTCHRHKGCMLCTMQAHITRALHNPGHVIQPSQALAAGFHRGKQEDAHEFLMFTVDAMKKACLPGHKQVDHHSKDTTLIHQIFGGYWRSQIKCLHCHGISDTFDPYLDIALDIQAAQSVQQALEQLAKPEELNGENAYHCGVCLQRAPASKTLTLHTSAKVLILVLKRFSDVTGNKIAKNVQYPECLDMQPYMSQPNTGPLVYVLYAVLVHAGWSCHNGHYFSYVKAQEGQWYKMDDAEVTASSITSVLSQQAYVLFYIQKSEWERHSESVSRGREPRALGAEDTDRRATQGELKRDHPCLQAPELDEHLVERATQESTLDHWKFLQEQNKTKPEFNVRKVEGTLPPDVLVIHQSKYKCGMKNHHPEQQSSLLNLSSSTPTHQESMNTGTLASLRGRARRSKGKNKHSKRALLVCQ
# USP28 block: human USP28 deubiquitinase inhibition. 47,000 tested, 3% active. AID 1645857. Q96RU2. inhibition, % at 25 µM. purified USP28, Ub-rhodamine cleavage fluorescence, 30 min
# USP30 block: human USP30 deubiquitinase inhibition; inhibition, % at 25 µM; purified USP30, Ub-rhodamine cleavage fluorescence; 47,000 tested, 5.3% active
# USP8 inh: human USP8 deubiquitinase inhibition. P40818. purified USP8, Ub-rhodamine cleavage fluorescence, 30 min. inhibition, % at 20 µM. 47,000 tested, 4.2% active. AID 1645853
# * marks the source's active call; other numbers are inactive results; i = inactive; · = not tested or not shown. No stated cut-off is given here; in the data, active means inhibition above about 30%; inactive means the rest.
SMILES,USP17 inh,USP28 block,USP30 block,USP8 inh
COCCNC(=O)C1CCN(S(=O)(=O)c2ccc3c(c2)CCCC3)CC1,-14,-9,-2,-9
COc1ccc(NC(=O)c2ccco2)cc1NC(=O)c1ccc(F)cc1,-9,2,-4,0
COc1ccccc1NC1=NC(c2cccnc2)n2c(nc(C)cc2=O)N1 (stereo not given),-1,-13,-7,-12
Cc1cccc(NC(=O)c2noc3c2CCc2sccc2-3)n1,65*,15,22,94*
Cc1ccc(Nc2nc(O)c(CC(=O)Nc3ccc(C)cc3C)s2)cc1,37*,0,9,46*
COc1ccccc1NC(=O)c1oc2ccccc2c1NC(=O)c1ccccc1C,28,8,19,13
O=C(CCc1ccccc1)Nc1ccc2c(c1)nc1n2CCN(C2CCCC2)C1,25,-9,-132,31*
Clc1ccc(C2=Nc3cc(Cl)ccc3OC2)cc1,21,-8,-50,56*
O=C(NC(c1ccccc1)c1nnc(N2CCOCC2)o1)c1ccccc1Cl (stereo not given),15,9,24,14
CCN(CC)S(=O)(=O)c1cccc(-c2nnc(SC(C)C(=O)NCc3ccc4c(c3)OCO4)n2-c2ccccc2)c1 (stereo not given),-8,2,6,-28
O=C(CSc1cn(Cc2ccccc2Cl)c2ccccc12)N1CCOCC1,14,18,37*,-35
Cc1ccc2[nH]cc(S(=O)(=O)c3cc(F)cc(F)c3)c(=O)c2c1,12,6,8,98*
CC(=O)NCCC(=O)N(c1ccc(Oc2ccccc2)cc1)c1nc2ccccc2s1,7,-4,-12,3
O=c1nc(SCc2ccccc2Cl)c2c(n1Cc1cccnc1)CCC2,-136,-217,i,-179
O=C(Nc1cccc(S(=O)(=O)N2CCCC2)c1)c1ccc2c(=O)n3c(nc2c1)CCCCC3,20,62*,27,2
CC(=O)c1cccc(NC(=O)C2c3ccccc3C(=O)N(C3CCCC3)C23CCCCC3)c1 (stereo not given),-7,-45,-175,65*
Cc1ccc(NC(=O)Cn2c(=O)n(CC(=O)NCc3ccco3)c(=O)c3ccccc32)cc1C,63*,44*,45*,22
CCOC(=O)CSc1cc(CS(=O)c2ccc(Cl)cc2)nc(-c2ccccc2)n1 (stereo not given),27,22,41*,12
Cc1ccc(NC(=O)CCC(=O)Nc2ccc3nc(N4CCCCC4)cc(C)c3c2)c(Br)c1,63*,18,34*,33*
Cc1nnc(-c2coc(S(=O)(=O)N3CCN(c4ccccc4F)CC3)c2)o1,20,0,39*,6
CCn1c(=O)c2nscc2n(CC(=O)NCc2ccc(C)cc2)c1=O,3,0,-71,24
CC(=O)c1sc(NC(=O)COc2ccc(N(C)S(=O)(=O)c3ccc(C)cc3)cc2)nc1C,19,-39,-42,-7
Cc1nnc2ccc(-c3cccc(NC(=O)c4ccccc4F)c3)nn12,0,7,18,2
COc1ccc(C(c2c[nH]c3ccccc23)c2c[nH]c3ccccc23)cc1O,16,7,-53,38*
O=C(Nc1cc(Cl)ccc1O)c1ccc(Cn2cnc3ccccc3c2=O)cc1,45*,-2,-8,-1
SMILES,USP17 inh,USP28 block,USP30 block,USP8 inh
COc1ccc(-c2cc3ncnc(NC(C)c4ccco4)c3s2)cc1 (stereo not given),58*,21,-21,15
Cc1ccc(C(=O)N2CCC3(CC2)Nc2cccnc2NC3=NCc2ccccc2)cn1,-131,-184,i,-218
Cc1cc(Br)c(C(C)C)c(Br)c1OC(=O)c1ccco1,4,48*,-11,7
Cn1c(CCC(=O)Nc2ccc3c(c2)CCC3)nc2cc(S(=O)(=O)N3CCOCC3)ccc21,48*,6,33*,-6
CCN1C(=O)COc2cc(-c3noc(C(=O)NCc4ccccn4)n3)ccc21,8,1,24,-50
COc1ccccc1NS(=O)(=O)c1cccc(C(=O)OCC(=O)NCc2ccc(Cl)cc2)c1,20,16,27,-54
Cc1cn[nH]c1CC1CCCN(S(=O)(=O)c2cccc(F)c2)C1 (stereo not given),-6,21,20,-18
Cc1ccnc(NC(=O)c2ccn(COc3ccccc3Cl)n2)c1,18,16,32*,-34
Cc1ccc(-c2c3c4n(c(-c5ccc(Cl)c(Cl)c5)cn4c2C(=O)NC2CCCCC2)CCCC3)cc1,-2,-28,-91,44*
CC(=O)Nc1ccc(S(=O)(=O)N2CCC(CC(=O)NCc3ccc(F)cc3)CC2)cc1,9,5,22,1
Fc1ccc(-c2noc([C@@H]3CCCN3C3CCOCC3)n2)nc1,-23,-1,-41,1
CC(=O)Nc1ccc(-n2cnc(C(=O)NC3CCCCC3)c2)nc1,12,23,-3,-26
O=C(Nc1nccnc1C(=O)NCc1ccncc1)c1ccccc1,-17,-6,0,-1
CCn1cc(S(=O)(=O)Nc2ccccc2F)c2cccnc21,8,1,-35,18
Cn1c(=O)c(-c2ccc(C(=O)NCc3ccc4c(c3)OCO4)cc2)nc2cccnc21,28,24,2,40*
COc1ccc(CC(=O)NC2CC3(CCOCC3)Oc3ccc(C)cc32)cc1OC (stereo not given),0,1,10,-1
COc1ccc(NC(=O)C2CCCN(S(=O)(=O)N3CCCCCC3)C2)cc1 (stereo not given),51*,16,6,18
COc1cc(COc2ccc3c(C)c(CC(=O)N4CC[C@@]5(O)CCCC[C@H]5C4)c(=O)oc3c2C)cc(OC)c1OC,48*,10,50*,-5
O=c1c2ccccc2nc(CSc2nc3ccc4[nH]snc4c3n2)n1-c1ccccc1,51*,51*,37*,15
N#Cc1ccccc1Sc1ccccc1C(=O)OCc1csc(-c2ccccc2)n1,1,10,-5,7
COc1cc(C2C3=C(CC(c4ccco4)CC3=O)Nc3ccccc3N2C(=O)c2ccccc2)cc(OC)c1OC (stereo not given),6,3,-8,34*
Cc1ccc(NC(=O)N2CCN(c3cnn4c(C)nnc4c3)CC2)cc1,30,21,22,2
COc1ccc(C(=O)Nc2cccc(-c3csc(C)n3)c2)cc1OC,-10,46*,-7,-10
COc1ccc(N2C(=O)[C@@H]3Cc4c([nH]c5ccccc45)C(C)(C)N3C2=O)c(OC)c1,47*,-21,-22,-9
CC(C)OC(=O)c1cc2c(ccn2-c2ccc(F)cc2)n1CC(=O)N(C)C1CCCCC1,1,-10,-39,60*
Cc1nc(SCC(=O)NC(C)c2ccccc2)c2oc3ccccc3c2n1 (stereo not given),38*,1,0,11
CCCOC(=O)c1cc(NC(=O)c2ccc(OCC)c(Cl)c2)ccc1N1CCOCC1,-10,49*,19,2
Cc1cncc(C2CCN(C(=O)Cn3nnc4ccccc43)CC2)n1,-4,-4,0,-51
Clc1cccc(N2CCN(c3ncnc4nc[nH]c34)CC2)c1,56*,5,5,-6
Cc1ccc(N2CCCS2(=O)=O)cc1NC(=O)COc1ccccc1C,-4,2,21,-2
